Data as given in PubChem BioAssay (NCI).
The panel holds about 83,000 compounds, 20% with a hit somewhere; the sample as a whole holds those more often.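 Interpretation: 100, growth as untreated; towards 0, rising growth inhibition; 0, no net growth; 0 to -100, cell death. Compounds scoring below 10 were considered active.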 Calls of active or inactive are those of the source.

Tested on: MDA-MB-231 breast
Assay: NCI-60 one-dose screen, 48 h (100 = growth as untreated, 0 = no growth, -100 = all killed)
Settings: 10 µM

| Compound | growth |
| --- | --- |
| COc1ccc(N2N=C(c3ccc4c(c3)OCCO4)CC2c2cccc(NC(=O)CCCNS(=O)(=O)c3ccc(F)cc3)c2)cc1 (centres undefined) | 69.2% (inactive) |
| COc1cc(/C=N/NC(=O)c2ccc3nc(-c4ccc(Cl)cc4)[nH]c3c2)cc(OC)c1OC | -74.5% (active) |
| O=C(N=Nc1c(O)[nH]c2ccc(Br)cc12)c1ccc2nc(-c3ccccc3)[nH]c2c1 | -97.5% (active) |
| COc1ccccc1[C@H]1C(C(=O)c2ccc(Cl)cc2)C2(N[C@@H]1c1ccccc1)C(=O)Nc1ccc(Cl)cc12 (some centres undefined) | 4.86% (active) |
| O=c1cc(-c2ccccc2)oc2cc(OCCCNCc3ccccc3)cc(O)c12 | -43.1% (active) |
| O=C1Nc2cc(-c3ccc(NC(=O)c4cccs4)cc3)ccc2/C1=C/c1ccc[nH]1 | 61% (inactive) |
| O=C(c1ccc(O)cc1)C1[C@H](c2ccc(Br)cc2)[C@@H](c2ccccc2)NC12C(=O)Nc1ccccc12 (some centres undefined) | -40.8% (active) |
| C=C1CCC2C3(C)COC(c4ccccc4F)OC3CCC2(C)C1C/C=C1/C(=O)OCC1O (centres undefined) | -54% (active) |
| C=C1CCC2C3(C)COC(c4c(F)cccc4F)OC3CCC2(C)C1C/C=C1/C(=O)OCC1O (centres undefined) | -33.4% (active) |
| COc1cccc(/C=C2\N=C(C)N(CCc3ccc(S(N)(=O)=O)cc3)C2=O)c1 | 104% (inactive) |
| C=C1CCC2C3(C)COC(c4cccc(F)c4)OC3CCC2(C)C1CC(O)C1=CCOC1=O (centres undefined) | 67.5% (inactive) |
| Cn1cc(-c2cc(N)n3nc(-c4c[nH]c5ccc(Br)cc45)cc3n2)c2cccnc21 | -85.6% (active) |
| C=C1CCC2C3(C)COC(c4c(F)cccc4F)OC3CCC2(C)C1CC(O)C1=CCOC1=O (centres undefined) | 91.1% (inactive) |
| Brc1ccc(/C=C/c2n(Cc3ccc4ccccc4c3)c3ccccc3[n+]2Cc2ccc3ccccc3c2)cc1 | -95.9% (active) |
| O=C(Nc1ccc(I)cc1)Nc1nc2ccc([N+](=O)[O-])cc2s1 | -100% (active) |
| O=C(N/N=C/c1ccc(B(O)O)o1)c1[nH]c2ccc(Br)cc2c1-c1ccccc1 | 28.1% (inactive) |
| CONC[C@]1(C)C=C2C(=O)[C@](C)(O)C3(CC3)C(C)=C2[C@H]1O | -33.5% (active) |

| Compound | growth |
| --- | --- |
| O=C(Nc1cccc(-c2cn(-c3ccc4oc(=O)ccc4c3)nn2)c1)Nc1cc(C(F)(F)F)cc(C(F)(F)F)c1 | 34.7% (inactive) |
| CCCCCCCCCCCCCCCCCCCC(=O)NCCc1c[nH]c2ccc(OC(=O)CCCC(=O)OCCOOCCOOCCOOCCOOCCOOCCOOCCOOCCOOCCOOCCOOCCOOCCOC)cc12 | 44.5% (inactive) |
| COc1ccc(/C(C)=N/N=C2C(=O)N(C)c3ccc(Br)cc32)cc1S(N)(=O)=O | 56.7% (inactive) |
| N#Cc1c(NC(=O)c2ccc(C(F)(F)F)cc2C(F)(F)F)sc2c1CCC(=O)C2 | -74.4% (active) |
| CNCc1cccc2c1OCCCCCC[C@@](C)(O)CC1(CC1)S(=O)(=O)c1ccc(cc1)-c1cnc(N)c(n1)C(=O)N2 | -92.8% (active) |
| COc1cc(OC(F)(F)F)ccc1C(=O)Nc1sc2c(c1C#N)CCC(=O)C2 | 66.7% (inactive) |
| Nc1n[nH]c2cccc(C#Cc3cccc(NC(=O)Nc4cc(C(F)(F)F)cc(C(F)(F)F)c4)c3)c12 | -93.4% (active) |
| N#Cc1c(-c2ccc(F)cc2)nc(SCc2ccc([N+](=O)[O-])cc2)nc1N1CCOCC1 | 47.1% (inactive) |
| CC1=N/C(=C\c2ccc(N(C)C)cc2)C(=O)N1CCc1ccc(S(N)(=O)=O)cc1 | 96.4% (inactive) |
| CN(CCF)c1ccc(/C=C/C(=O)c2ccc(N)cc2O)cc1 | 95.7% (inactive) |
| O=C(c1ccc(Cl)cc1)C1[C@H](c2ccccc2Br)[C@@H](c2ccccc2)NC12C(=O)Nc1ccccc12 (some centres undefined) | 8.15% (active) |
| O=C(Nc1cc(Cl)cc(Cl)c1)Nc1cc(Cl)cc(Cl)c1 | -65.6% (active) |
| O=C(c1ccc(O)cc1)C1[C@H](c2ccc(Br)cc2)[C@@H](c2ccccc2)NC12C(=O)Nc1ccc(Br)cc12 (some centres undefined) | -67.7% (active) |
| COc1ccccc1[C@H]1C(C(=O)c2ccc(O)cc2)C2(N[C@@H]1c1ccccc1)C(=O)Nc1ccc(Br)cc12 (some centres undefined) | 32.9% (inactive) |
| CN1CCN(c2ccc(C(=O)/C=C/c3ccc(C#N)cc3)cc2)CC1 | 65.8% (inactive) |
| CC(C)(C)Nc1nc2cc(Cl)c(Cl)cc2nc1S(C)(=O)=O | 26.7% (inactive) |
| COc1cc(/C=C/C(=O)c2cc(OC)c(OC)c(OC)c2)ccc1Oc1nc(Nc2ccc(F)cc2)nc(N(C)C)n1 | -60% (active) |
